The sample as a whole holds a higher share of hits than the screen did.
CD40 NFkB inh = CD40 pathway inhibition in BL2 cells | AID 1053188 | BL2 NF-kB luciferase reporter, CD40L-induced, 4 h | inhibition, % at 10 µM | 0.94% of 83,000 active;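 active = mean inhibition of at least 50% with a set share of replicates also reaching that level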;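 note: 0% = neutral control wells and 100% = IKK inhibitor VII at 50 µM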
* marks the source's active call; other numbers are inactive results; ! = repeats disagree; [ ] = another dose, or the depositor's remark.

`CC(=O)N1C[C@@H]2C(c3ccc(Br)cc3)[C@H](C1)N2C(=O)NC(C)C` (some centres not stated) gave CD40 NFkB inh 8.9.
CC(C)[C@@H](C)NC(=O)N(C)C[C@H]1OCc2ccccc2-c2ccccc2C(=O)N([C@H](C)CO)C[C@@H]1C was read as CD40 NFkB inh -14.4.
`C/C=C/c1ccc([C@@H]2[C@H](CO)N(C(=O)NCCC)[C@H]2CNC(=O)C2CCC2)cc1` gave CD40 NFkB inh 1.3.
`CNC[C@@H]1Oc2ccccc2CC(=O)N(C)C[C@H]1C` gave CD40 NFkB inh -5.2.
Screening Nc1ncnc2c1ncn2CCNCCc1ccccc1 returned CD40 NFkB inh 0.4.
`O=C(CCS(=O)(=O)c1ccccc1)Nc1ccc(N2CCOCC2)cc1` gave CD40 NFkB inh -25.3.
`CCOC(=O)c1[nH]c(=S)n(-c2ccccc2)c1C(=O)OCC` gave CD40 NFkB inh 21.8.
For Cc1csc(NC(=O)c2ccc(N3CCCC3=O)cc2)n1 the results were CD40 NFkB inh 92.3*.
`O=C(NCC[C@H]1CC[C@H](NS(=O)(=O)c2ccc(F)cc2)[C@@H](CO)O1)Nc1ccc(Cl)cc1` gave CD40 NFkB inh -10.2.
CN(C)C(=O)c1ccc(-c2ccc3c(c2)[C@H]2[C@H](CCN2C(=O)C2CCC2)[C@H](CO)N3C)cc1 was read as CD40 NFkB inh 4.7.
CC(=NNC(=S)N1CCC1)c1ccccn1 was read as CD40 NFkB inh 96.7*.
O=[N+]([O-])c1ccc(Sc2ccncn2)c([N+](=O)[O-])c1 was read as CD40 NFkB inh 102.7*.
Screening CC(=O)NC12CC3CC(C1)CC(C(=O)OCC(=O)c1ccc4c(c1)OCCO4)(C3)C2 returned CD40 NFkB inh 59.3*.
`S=C(Nc1ccccc1Oc1ccccc1)NC1CCCC1` gave CD40 NFkB inh 8.6.
For O=C(C[C@@H]1C[C@H]2c3cc(NC(=O)Nc4ccccc4F)ccc3O[C@H]2[C@@H](CO)O1)NCCc1ccccc1 the results were CD40 NFkB inh 5.7[25 µM].
For COc1ccc(S(=O)(=O)N2C[C@H](O)COC[C@@H]3O[C@H](CC(=O)N[C@@H]4CCN(Cc5ccccc5)C4)CC[C@H]32)cc1 the results were CD40 NFkB inh -0.5[25 µM].
`CO[C@@H](CN(C)S(=O)(=O)c1ccc(Cl)cc1)[C@@H](C)CN(Cc1ccccc1Cl)[C@H](C)CO` gave CD40 NFkB inh 2.3.
For O=C(COc1cccnc1[N+](=O)[O-])Nc1ncc(Cl)cc1Cl the results were CD40 NFkB inh -15.1.
`COc1ccc(S(=O)(=O)N(C)C[C@H]2Oc3ccc(NC(=O)Nc4ccc(C(F)(F)F)cc4)cc3C(=O)N([C@H](C)CO)C[C@@H]2C)cc1` gave CD40 NFkB inh 37.9[25 µM].
O=C1N[C@H](c2ccccc2)COCc2cn(nn2)CC[C@H](Cc2ccc(C(F)(F)F)cc2)C(=O)N[C@H](c2ccccc2)COCc2cn(nn2)CC[C@@H]1Cc1ccc(C(F)(F)F)cc1 was read as CD40 NFkB inh 6.4.
Cc1cc(C(=O)COC(=O)c2ccco2)c(C)n1Cc1ccco1 was read as CD40 NFkB inh 100.8*.
`CN1c2ccc(-c3ccccc3F)cc2[C@H]2[C@H](CCN2S(=O)(=O)c2ccc(F)cc2)[C@@H]1CO` gave CD40 NFkB inh 1.1.
Screening COc1cccc(/C=C/C(=O)OCC(=O)NC2CCCCCCC2)c1 returned CD40 NFkB inh 4.7.
For COc1ccc(S(=O)(=O)Nc2cccc3c2O[C@H](CN(C)CC2CCCCC2)[C@H](C)CN([C@H](C)CO)C3=O)cc1 the results were CD40 NFkB inh 2.5[25 µM].
C/C=C/c1ccccc1[C@@H]1[C@@H](C#N)N(C(=O)CN2CCOCC2)[C@@H]1CO was read as CD40 NFkB inh -1.9[25 µM].
For COc1cccc(CN2[C@@H]3CNC[C@H]2C3c2ccc(-c3cccc(C#N)c3)cc2)c1 (some centres not stated) the results were CD40 NFkB inh -7.4.
For COc1cc2c(cc1OC)CN(C(=O)c1ccc(-c3ccccc3)cc1)CC2 the results were CD40 NFkB inh 17.5.
`O=C1C(F)=CC(COC(c2ccccc2)(c2ccccc2)c2ccccc2)OC1n1cc(F)c(=O)[nH]c1=O` (configuration not stated) gave CD40 NFkB inh 100.7*.
For CC1(C)CC(=O)C/C(=N/Nc2nc3ccccc3s2)C1 the results were CD40 NFkB inh 49.7*.
`O=C(NCCN1CCOCC1)c1cccc(S(=O)(=O)N2CCCC2)c1` gave CD40 NFkB inh 2.1.
For C/C(=N/NC(=O)c1ccccn1)c1ccco1 the results were CD40 NFkB inh 18.4.
O=C(C[C@@H]1CC[C@@H]2[C@H](COC[C@@H](O)CN2C(=O)c2cnccn2)O1)N1CCN(c2ccccc2)CC1 was read as CD40 NFkB inh 6.7[25 µM].
`CC(C)NC(=O)Nc1cccc2c1O[C@@H](CN(C)C)[C@@H](C)CN(C)C2=O` gave CD40 NFkB inh -2.6.
Cc1ccc(S(=O)(=O)N2C[C@@H]3N[C@H](C2)C3c2ccc(-c3cccc(C#N)c3)cc2)cc1 (some centres not stated) was read as CD40 NFkB inh 21.4[25 µM].
Screening O=C(Cc1cccnc1)N1CC(=O)N2[C@H](CO)[C@H](c3ccc(C#CC4CCCC4)cc3)[C@H]2C1 returned CD40 NFkB inh 3.2.
For COc1ccc(C(=O)Nc2ccc(N3CCOCC3)cc2)cc1S(=O)(=O)N1CCOCC1 the results were CD40 NFkB inh 16.8*.
`Cn1cnc([N+](=O)[O-])c1Oc1ccccc1` gave CD40 NFkB inh 12.4.
`C[C@@H]1CN([C@H](C)CO)C(=O)c2c(c3ccccc3n2C)-c2ccccc2CO[C@H]1CN(C)Cc1ccc(C(F)(F)F)cc1` gave CD40 NFkB inh 16.5.
Screening CNC[C@H]1Oc2ccc(N(C)C)cc2CC(=O)N(C)C[C@@H]1C returned CD40 NFkB inh -9.4.
Screening C[C@H]1CCCCO[C@H](CN(C)S(=O)(=O)c2ccc(F)cc2)[C@@H](C)CN([C@@H](C)CO)C(=O)c2cc(NS(=O)(=O)c3ccc(Cl)cc3)ccc2O1 returned CD40 NFkB inh 2.1.
For O=C(NCCc1ccccc1)[C@H]1[C@H](CO)[C@H]2Cn3c(cccc3=O)[C@@H]1N2CC1CC1 the results were CD40 NFkB inh 2.2[25 µM].
Screening O=C(c1cc(-c2ccc(O)cc2)on1)N1CCCCCC1 returned CD40 NFkB inh -44.5.
CNS(=O)(=O)c1cccc(C(=O)OCC(=O)c2ccc3c(c2)OCCO3)c1 was read as CD40 NFkB inh 25.0.
`O=C1CNC[C@@H]2[C@H](c3ccc(-c4ccccc4F)cc3)[C@@H](CO)N12` gave CD40 NFkB inh 2.3[25 µM].
For COc1cc(CN2CC3(CCN(S(=O)(=O)c4cn(C)cn4)CC3)c3c(n(C)c4cc(OC)ccc34)[C@H]2CO)cc(OC)c1 the results were CD40 NFkB inh 4.5[25 µM].
